Test results from PubChem BioAssay AID1490 (National Center for Advancing Translational Sciences (NCATS), 2009).
Among all 310,000 compounds or so, about 11,000 (3.5%) were called active. Not shown: some 4% with an inconclusive outcome. The list comes from a sample in which actives are over-represented; it also holds similar structures and randomly drawn compounds. Values without a mark were called inactive. Calls follow the shape of the dose curve; as a rule, active = well fitted inhibition curve with a large enough effect; inconclusive = small, poorly fitted or top-dose-only effect, or another doubt; inactive = no such curve, though single readings can be large or run the other way.

target: 4'-phosphopantetheinyl transferase ffp (Bacillus subtilis) (UniProt Q9F4F7); experiment: qHTS Assay for Inhibitors of Bacillus subtilis Sfp phosphopantetheinyl transferase (PPTase); settings: Biochemical Sfp PPTase activity;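 also: the enzyme is Sfp with the accession as filed and its product quenches rhodamine fluorescence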;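 as to largest response in the series, negative = inhibition: 0% = enzyme reaction without inhibitor and -100% = no enzyme wells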
How it was run: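 Buffer: 50 mM Hepes-Na pH 7.6, 10 mM MgCl2, 0.01% Nonidet P-40, 0.01% BSA. Enzyme 15 nM, pre-exposed to compound 15 min; substrates then added and fluorescence change tracked over 30 min.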
Potency is read from the fitted curve at half-maximal effect.

First: CC1CC(C)CN(C(=O)C2CC(=O)N(c3ccc(F)cc3)C2)C1 (stereo unspecified)
Second: O=C(C1CCCO1)N1CCN(S(=O)(=O)c2ccc(Br)cc2)CC1 (stereo unspecified)
The largest response in the series, negative = inhibition of the first is higher: 0.935% for the first, -3.46% for the second.

Going from COc1ccc(C(CCN2CCOCC2)c2c(OC)cc(OC)c3c2OC(=O)CC3c2ccc(OC)cc2)cc1 (stereo unspecified) to COc1ccc2cc1Oc1ccc(cc1)C[C@H]1c3cc(c(OC)cc3CCN1C)Oc1c(O)c(OC)cc3c1[C@H](C2)N(C)CC3, the largest response in the series, negative = inhibition rises from -11.3% to 1.93%.

Compared with Cc1cc(F)ccc1N1CCC(N2CCN(C)C(CCO)C2)CC1 (stereo unspecified), CN1CCN(S(=O)(=O)c2ccc(NC(=S)NC(=O)C3CC3)cc2)CC1 is higher in largest response in the series, negative = inhibition: 6.62% for the first, 22.5% for the second.

Going from COc1ccc(-c2c3c(=O)n(C)c(=O)n(C)c3cn2-c2cccc(OC)c2)cc1 to Cc1ccc(-c2c3c(=O)n(C)c(=O)n(C)c3cn2-n2cnnc2)cc1, the largest response in the series, negative = inhibition rises from 3.62% to 12.6%.

Going from O=C(CCNC(=O)C1CCN(S(=O)(=O)c2ccccc2)CC1)NC1CC1 to CC(=O)Nc1ccc(S(=O)(=O)N2CCC(C(=O)N[C@@H](Cc3ccccc3)C(=O)O)CC2)cc1, the largest response in the series, negative = inhibition rises from 5.65% to 27.7%.

Compared with Cc1ccc(NC(=O)CCC(=O)c2ccc(Br)cc2)cc1, CN(CC(=O)Nc1ccc(Cl)cc1)C(=O)CNC(=O)c1ccc2ccccc2c1 is lower in largest response in the series, negative = inhibition: 11.8% for the first, 1.11% for the second.

First: Cc1cc(C)c2c(=O)[nH]c(SCC(=O)Nc3ccc(Br)cc3)nc2n1
Second: Cc1ccc(Nc2nc(-c3sc(NC(=O)c4ccccc4)nc3C)cs2)cc1
The largest response in the series, negative = inhibition of the first is higher: 1.73% for the first, 0.727% for the second.

First: CCOc1ccc2nc(NCCNC(=O)C(C)(C)C)c(C)cc2c1
Second: Cc1ccc(OCC(=O)NC(C)c2ccccc2)cc1C (stereo unspecified)
The largest response in the series, negative = inhibition of the first is higher: 17.3% for the first, -3.78% for the second.

Compared with CCOc1ccc(S(=O)(=O)NCCSc2ccccc2)cc1, O=S(=O)(Nc1ccccc1)c1ccc(NS(=O)(=O)c2cccs2)cc1 is higher in largest response in the series, negative = inhibition: 6.97% for the first, 16.9% for the second.

First: COc1cc(COCC(O)CN2CCN(Cc3ccc4c(c3)OCO4)CC2)cc(OC)c1OC (stereo unspecified)
Second: CCCCN1C(=O)C(C)=C(C)C1OCCc1ccc(OC)c(OC)c1 (stereo unspecified)
The largest response in the series, negative = inhibition of the first is lower: 8.76% for the first, 14% for the second.

Compared with CCOC(=O)[C@]1(C(/C=C/c2ccco2)NC(=O)OC)CCCC1=O (stereo partly specified), CCOC(=O)c1cnc(SCC(=O)NCc2ccco2)nc1N is lower in largest response in the series, negative = inhibition: -6.29% for the first, -17.3% for the second.

First: O=C(O)c1cc(S(=O)(=O)N(Cc2ccccc2)c2ccccc2)ccc1Cl
Second: O=C1CCN(Cc2ccccc2)CCN1[C@H](CSc1ccccc1)c1ccccc1
The largest response in the series, negative = inhibition of the first is higher: 19% for the first, 2.51% for the second.

Going from COc1ccc2[nH]c(=O)c(CN(Cc3nnnn3CCc3ccccc3)CC3CCCO3)cc2c1 (stereo unspecified) to CCC(c1nnnn1Cc1ccccc1)N(Cc1cc2cc(OC)ccc2[nH]c1=O)CC1CCCO1 (stereo unspecified), the largest response in the series, negative = inhibition falls from 0.899% to -86%.

First: CCC(c1nnnn1C1CCCC1)N(Cc1cccs1)Cc1cc2cccc(C)c2[nH]c1=O (stereo unspecified)
Second: CCC(c1nnnn1Cc1ccco1)N(CCc1ccccc1)Cc1cc2ccc(OC)cc2[nH]c1=O (stereo unspecified)
The largest response in the series, negative = inhibition of the first is higher: 9.11% for the first, -15.9% for the second.

First: COc1ccc(-c2nc3c(s2)CCc2onc(-c4ccc(OC)cc4)c2-3)cc1
Second: COc1ccc(-c2nnc3ccc(SCc4ccccc4)nn23)cc1
The largest response in the series, negative = inhibition of the first is higher: 4.62% for the first, -4.23% for the second.

Going from CC(NCc1cccs1)C(=O)Nc1cc(Cl)cc(Cl)c1 (stereo unspecified) to COC(=O)c1ccc(CSc2ccccc2C)o1, the largest response in the series, negative = inhibition rises from -16.2% to 17.7%.

Going from CC1=C(C(=O)NC2CC(C)(C)Cc3c2cnn3-c2ccc(C)cc2)OCCO1 (stereo unspecified) to Cc1ccc(N2C(=O)CC(Nc3cccc4ccccc34)C2=O)cc1 (stereo unspecified), the largest response in the series, negative = inhibition falls from 15.5% to 3.72%.

Compared with CCN(CC)CCCCn1c(-c2ccccc2)nc2c(N3CCOCC3)nc(C)nc21, Cc1ccc(Cc2c(C)nc3nc(SCC(=O)NCCN4CCOCC4)nn3c2C)cc1 is lower in largest response in the series, negative = inhibition: 39.5% for the first, -2.31% for the second.

Going from O=C(CN1C(=O)S/C(=C\c2ccccc2F)C1=O)NCCCn1ccnc1 to Cc1ccc(-c2nc(C#N)c(NCCCn3ccnc3)o2)cc1, the largest response in the series, negative = inhibition falls from 16.3% to -4.22%.

Compared with COc1cc2ccccc2cc1C(=O)Nc1nc(C)c(C(C)=O)s1, CC(=O)c1sc(N/N=C\c2ccc(C)cc2)nc1C is lower in largest response in the series, negative = inhibition: -2.33% for the first, -20.4% for the second.

Going from CCC(=O)c1cn(CCOc2ccccc2OC)c2ccccc12 to C=CCc1ccccc1OCC(=O)N/N=C/c1ccccc1OCC, the largest response in the series, negative = inhibition falls from 2.97% to -17.8%.

Compared with O=C(NC(=S)Nc1ccc(S(=O)(=O)N2CCOCC2)cc1)c1ccccc1[N+](=O)[O-], N[C@@H](Cc1ccccc1)C(=O)N1CCC(C(=O)NCC(=O)Nc2ccc(F)cc2)CC1 is higher in largest response in the series, negative = inhibition: -9.64% for the first, -3.37% for the second.

Compared with CC(=O)Oc1cccc(C(=O)Nc2ccccc2NC(=O)c2cccc(OC(C)=O)c2)c1, O=C(CC1Nc2ccccc2NC1=O)Nc1ccccc1NC(=O)CC1Nc2ccccc2NC1=O (stereo unspecified) is lower in largest response in the series, negative = inhibition: 11.7% for the first, -13.5% for the second.

Compared with CCOc1ccc2[nH]c(=O)c(CN(CCCO)S(=O)(=O)c3ccc(F)cc3)cc2c1, O=C(O)CS/C(=C\c1ccc(F)cc1)c1nc2ccccc2s1 is higher in largest response in the series, negative = inhibition: 2.06% for the first, 27.3% for the second.

First: O=C1c2ccccc2C(=O)N1c1cccc2ccccc12
Second: Cn1c(SCC(=O)N2CCCc3ccccc32)nc2ccccc2c1=O
The largest response in the series, negative = inhibition of the first is higher: 4.99% for the first, 0.535% for the second.

Going from COc1ccc(NC(=O)CCS(=O)(=O)c2cc3c(cc2Cl)NC(=O)CO3)cc1OC to Cc1ccc(NC(=O)O[C@@H]2C(=O)c3cc(Br)ccc3O[C@H]2c2ccc3c(c2)OCO3)cc1Br, the largest response in the series, negative = inhibition falls from 8.75% to -5.42%.

Going from CCOc1ccccc1/C=N/NC(=O)CNC(=O)COc1ccccc1 to CCOC(=O)c1ccccc1NC(=O)CC1Nc2ccccc2NC1=O (stereo unspecified), the largest response in the series, negative = inhibition falls from 13.5% to 5.03%.

Going from C[N+](C)(C)CCNC(=O)c1cc[n+](Cc2ccccc2)c(/C=N/O)c1 to O=C(CSc1ncccn1)NCCc1ccccc1, the largest response in the series, negative = inhibition rises from 3.04% to 18.5%.

Going from N#CCC(=O)NC1CCC(CC2CCC(NC(=O)CC#N)CC2)CC1 (stereo unspecified) to Cc1ccccc1NC(=O)CSc1nc2ccc(Nc3nc(N4CCOCC4)nc(N4CCOCC4)n3)cc2s1, the largest response in the series, negative = inhibition falls from -5.45% to -16.9%.

Compared with CCCn1c(SCC(=O)N2CCc3ccccc32)nnc1-c1ccncc1, CC(C)[C@H](NC(=O)N1CCn2c1nc1ccccc12)C(=O)NCCc1ccccc1 is lower in largest response in the series, negative = inhibition: 15.4% for the first, 3.48% for the second.

First: O=C(Nc1nc2ccccc2s1)c1ccc2c(c1)OCO2
Second: CCNc1nc(-c2cc3ccccc3o2)cs1
The largest response in the series, negative = inhibition of the first is higher: 16.2% for the first, -14.8% for the second.

Going from CC(C(=O)NC1CCS(=O)(=O)C1)N1C(=O)/C(=C/c2ccc(Cl)cc2)SC1=S (stereo unspecified) to Cc1cccc(NC(=O)NC2(C)CCS(=O)(=O)C2)c1 (stereo unspecified), the largest response in the series, negative = inhibition rises from -16.1% to 14.2%.

Compared with CC(C)(C)c1ccc(CN2C(=O)c3ccccc3S2(=O)=O)cc1, Cc1ccc(NS(=O)(=O)c2ccc3c(c2)oc(=O)n3C)c(C)c1 is higher in largest response in the series, negative = inhibition: -8.95% for the first, 5.37% for the second.

Going from Cc1cc(C)cc(OCC(=O)NC(C)c2ccccc2)c1 (stereo unspecified) to Cc1sc2ncn(CC(=O)NCCCC(=O)N(C)Cc3ccccc3)c(=O)c2c1C, the largest response in the series, negative = inhibition rises from -3.71% to 13.5%.

First: C[C@@H]1O[C@@H](OC[C@H]2O[C@@H](Oc3cc(O)c4c(c3)O[C@H](c3ccc(O)c(O)c3)CC4=O)[C@H](O)[C@@H](O)[C@@H]2O)[C@H](O)[C@H](O)[C@H]1O
Second: O=C(O)c1ccc(NC(=O)c2ccc(COc3ccc(Cl)cc3)o2)cc1
The largest response in the series, negative = inhibition of the first is lower: 2.86% for the first, 9.95% for the second.

First: O=S(=O)(c1ccccc1)c1nc(-c2ccccc2)oc1NCCCN1CCOCC1
Second: S=C(NCCc1ccccc1)Nc1ccccc1
The largest response in the series, negative = inhibition of the first is higher: 11.1% for the first, -0.65% for the second.

For Cc1ccc(-c2c3c(=O)n(C)c(=O)n(C)c3cn2-c2ccccc2O)cc1, the Potency was 56.2 µM (active).
Cc1ccn(C(CC(=O)c2ccc(Br)cc2)C(=O)O)n1 (stereo unspecified) was tested, and the Potency was 22.4 µM (active).
For CCOc1ccc2nc(NCCNS(=O)(=O)c3ccccc3)c(C#N)cc2c1, the Potency was 79.4 µM (active).
With COc1c(O)ccc2c1CN1CCc3cc4c(cc3C1C2)OCO4 (stereo unspecified) the Potency was 35.5 µM (active).
CCC(c1nnnn1Cc1ccco1)N(CCc1ccccc1)Cc1cc2cccc(C)c2[nH]c1=O (stereo unspecified) was tested, and the Potency was 25.1 µM (active).
With CCC(c1nnnn1Cc1ccco1)N(Cc1cc2cc(OC)ccc2[nH]c1=O)C1CCCCC1 (stereo unspecified) the Potency was 3.55 µM (active).
CC(=O)c1sc(NC(=O)C2=NN(c3ccccc3)C(=O)CC2)nc1C was tested, and the Potency was 79.4 µM (active).
O=S(=O)(c1ccc(NC(=S)NN=C(C2CC2)C2CC2)cc1)N1CCOCC1 was tested, and the Potency was 44.7 µM (active).
In the case of CC1=C(C)CC2C(=O)N(c3cccc4ccccc34)C(=O)C2C1 (stereo unspecified), the Potency was 39.8 µM (active).
In the case of C=C(C)CNC(=S)N/N=C/c1ccccc1OCC(=O)O, the Potency was 12.6 µM (active).
For O=C(CSc1ccc2nnc(-c3ccccc3)n2n1)N1CCCc2ccccc21, the Potency was 8.91 µM (active).
COC(=O)c1ccc(CSc2ccc3nnc(-c4ccccc4)n3n2)o1 was tested, and the Potency was 70.8 µM (active).
In the case of O=C(O)CC/C(=C\c1cc2c(cc1Br)OCO2)c1nc2ccccc2s1, the Potency was 50.1 µM (active).
For C/C(CC(=O)NC(C)c1ccccc1)=N\NC(N)=S (stereo unspecified), the Potency was 79.4 µM (active).
In the case of COC(=O)c1cc(C)sc1NC(=O)CC1Nc2ccccc2NC1=O (stereo unspecified), the Potency was 79.4 µM (active).
With N#Cc1nc(-c2ccc(OCc3ccccc3)cc2)oc1NCCCN1CCOCC1 the Potency was 44.7 µM (active).
For Cc1nc2nc(SCC(=O)NCc3ccco3)nn2c(C)c1Cc1ccccc1, the Potency was 50.1 µM (active).
With Cc1nc(C)c(-c2csc(NCCc3ccccc3)n2)s1 the Potency was 50.1 µM (active).
For S=c1[nH]nc(NCCc2ccccc2)s1, the Potency was 22.4 µM (active).
